Screens deposited in PubChem by National Center for Advancing Translational Sciences (NCATS).
Hits are enriched below; roughly 1.5% of the tested compounds scored in any of these assays.
BLM helicase inh-1: qHTS Assay for Inhibitors of Bloom's syndrome helicase (BLM) | 350,000 compounds, 0.2% hits | RecQ-like DNA helicase BLM (Homo sapiens), P54132 | Potency, µM (titrated, usually from 56.1 µM), without a hit: at the top dose activity change, negative = inhibition, hits mostly inhibitors | recombinant BLM DNA unwinding, fluorescence dequenching;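 further: potency means the concentration at half of the fitted maximal effect; plate controls were vehicle for no effect and no enzyme for full effect; nearly all actives have a fitted effect of over 35% in size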
Target sequence (P54132 whole entry, looked up): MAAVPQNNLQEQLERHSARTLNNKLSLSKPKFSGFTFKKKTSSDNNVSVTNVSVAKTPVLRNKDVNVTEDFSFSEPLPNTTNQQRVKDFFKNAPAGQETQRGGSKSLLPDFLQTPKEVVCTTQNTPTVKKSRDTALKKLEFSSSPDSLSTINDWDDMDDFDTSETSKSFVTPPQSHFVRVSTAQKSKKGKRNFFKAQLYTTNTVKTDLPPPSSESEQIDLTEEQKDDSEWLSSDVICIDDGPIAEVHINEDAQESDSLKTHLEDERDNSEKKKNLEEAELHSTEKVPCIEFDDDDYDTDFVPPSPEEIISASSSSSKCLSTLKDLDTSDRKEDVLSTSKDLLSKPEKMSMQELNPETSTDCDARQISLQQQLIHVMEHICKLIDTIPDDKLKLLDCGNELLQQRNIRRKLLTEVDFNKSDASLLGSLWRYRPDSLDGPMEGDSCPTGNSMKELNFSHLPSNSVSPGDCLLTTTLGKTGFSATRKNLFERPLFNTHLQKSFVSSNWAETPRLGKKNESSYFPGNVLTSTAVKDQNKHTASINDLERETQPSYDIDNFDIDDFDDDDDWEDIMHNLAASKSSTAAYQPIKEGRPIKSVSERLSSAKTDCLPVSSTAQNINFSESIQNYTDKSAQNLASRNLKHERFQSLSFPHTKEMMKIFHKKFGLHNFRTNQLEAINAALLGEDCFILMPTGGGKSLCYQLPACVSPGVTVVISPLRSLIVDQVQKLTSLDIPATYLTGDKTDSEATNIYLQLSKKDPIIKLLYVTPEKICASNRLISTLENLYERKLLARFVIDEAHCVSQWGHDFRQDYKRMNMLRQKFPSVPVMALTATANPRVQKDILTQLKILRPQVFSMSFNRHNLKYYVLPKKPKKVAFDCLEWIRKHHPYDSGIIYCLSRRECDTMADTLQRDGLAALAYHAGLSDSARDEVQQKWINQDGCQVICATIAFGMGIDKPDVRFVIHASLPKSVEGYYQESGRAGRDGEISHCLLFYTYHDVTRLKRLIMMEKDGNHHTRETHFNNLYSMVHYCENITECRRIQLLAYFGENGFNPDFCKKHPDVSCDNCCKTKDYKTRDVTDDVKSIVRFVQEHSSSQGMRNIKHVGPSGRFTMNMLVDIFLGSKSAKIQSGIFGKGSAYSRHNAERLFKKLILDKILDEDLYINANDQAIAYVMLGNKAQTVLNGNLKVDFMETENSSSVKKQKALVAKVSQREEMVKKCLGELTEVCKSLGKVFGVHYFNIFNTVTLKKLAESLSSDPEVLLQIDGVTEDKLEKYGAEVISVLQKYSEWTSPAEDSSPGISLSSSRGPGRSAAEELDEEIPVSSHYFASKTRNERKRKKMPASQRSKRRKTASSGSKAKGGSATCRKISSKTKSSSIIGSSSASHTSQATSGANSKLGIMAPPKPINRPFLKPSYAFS
PI5P4K alpha inh: qHTS for Inhibitors of phosphatidylinositol 5-phosphate 4-kinase (PI5P4K); PI5P4Kalpha enzyme, ADP-Glo luminescence, 60 min; active compounds read low; max response, %; 330,000 compounds, 1.2% hits; AID 652105, 2013; active means max response of -50% or lower; inconclusive means between -30% and -50%; inactive means -30% or higher; further: value at the top dose of about 77 µM; on the % scale 0 is the no-effect control and ±100 the full control effect
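Compounds were pin-transferred onto PI5P4Kalpha and substrate in HEPES pH 7.4 buffer with EGTA, CHAPS and 5% DMSO. ATP (5 microM final) started the reaction, which ran 60 minutes at room temperature before ADP-Glo detection.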
APE1 inh: qHTS Assay for Inhibitors of the Human Apurinic/apyrimidinic Endonuclease 1 (APE1). DNA repair nuclease/redox regulator APEX1 (Homo sapiens), P27695. recombinant APE1, TAMRA/BHQ-2 abasic DNA cleavage fluorescence. Potency, µM (highest dose often 65.8 µM), for inactives: top-dose activity change, negative = inhibition, usual class: inhibitors. 350,000 compounds, 0.35% hits. AID 2517, 2012;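 further: potency means the concentration at half of the fitted maximal effect; plate controls were vehicle for no effect and reference inhibitor for full effect; nearly all actives have a fitted effect of over 55% in size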
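Readout is kinetic fluorescence (ex 525, em 598 nm) from cleavage of 50 nM TAMRA/BHQ-2 THF abasic duplex by 0.75 nM APE1, compound added 15 min beforehand at RT.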
RECQ1 helicase: qHTS Assay for Inhibitors of RecQ-Like Dna Helicase 1 (RECQ1). 240,000 compounds, 0.54% hits. AID 2549, 2010. RECQ1 DNA unwinding, red fluorescence kinetic read. Potency, µM (doses to about 57.3 µM), for inactives: top-dose activity, negative = inhibition, hits mostly inhibitors. ATP-dependent DNA helicase Q1 (Homo sapiens), P46063;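 further: potency means the concentration at half of the fitted maximal effect; plate controls were vehicle for no effect and no enzyme for full effect; nearly all actives have a fitted effect of over 30% in size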
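50 nM RECQ1T1 preincubated 15 min with compound in Tris pH 8.0 buffer with MgCl2, DTT, Tween-20 and 2.5 ug/ml poly(dI-dC); started with 200 nM TAMRA/BHQ-2 forked duplex and 2 mM ATP. Unwinding read as fluorescence (525/598 nm), two reads 2 h apart.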
WRN helicase inh-1: qHTS for Inhibitors of WRN Helicase; 360,000 compounds, 0.46% hits; Potency, µM (series often up to 114 µM), for inactives: at the top dose activity change, negative = inhibition, most hits filed as inhibitors; WRN helicase unwinding, fluorescent forked duplex, kinetic; Bifunctional 3'-5' exonuclease/ATP-dependent helicase WRN (Homo sapiens), Q14191; further: potency means the concentration at half of the fitted maximal effect; on the % scale 0 is the no-effect control and ±100 the full control effect; nearly all actives have a fitted effect of over 55% in size
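Fluorescence dequenching readout, ex 525 nm/em 598 nm, kinetic mode: forked duplex DNA (100 nM final) with adjacent fluorophore and quencher unwound by WRN (20 nM final) with 2 mM ATP. Compound preincubation 15 min, room temperature.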
FEN1 inh-1: qHTS Assay for the Inhibitors of Human Flap endonuclease 1 (FEN1); P39748; Recombinant FEN1 flap cleavage, fluorescence, 15 min; Potency, µM (titrated, usually from 114 µM), for inactives: top-dose activity change, negative = inhibition, actives largely listed as inhibitors; 390,000 compounds, 0.35% hits; AID 588795, 2011; further: potency means the concentration at half of the fitted maximal effect; on the % scale 0 is the no-effect control and ±100 the full control effect; nearly all actives have a fitted effect of over 65% in size
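Concentration–response screening of FEN1 (10 nM): 15 min compound preincubation at room temperature, reaction started with 50 nM substrate and read at 0 and 15 min. Corrected, normalized data were fitted by a four-parameter Hill equation.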
FEN1 inh-2: qHTS Assay for the Inhibitors of FEN1: Confirmatory Assay for Cherry-picked Compounds | shares compounds with FEN1 inh-1 | FEN1 flap cleavage, TAMRA/BHQ2 fluorogenic DNA substrate | Potency, µM, hits mostly inhibitors | 880 compounds, 79% hits | AID 720498, 2013; further: potency means the concentration at half of the fitted maximal effect; nearly all actives have a fitted effect of over 60% in size
WRN helicase inh-2: qHTS for Inhibitors of WRN Helicase: Confirmatory Assay for Cherry-picked Compounds; shares compounds with WRN helicase inh-1; WRN helicase DNA unwinding, fluorescence kinetic; Potency, µM (highest dose often 57.1 µM), for inactives: at the top dose activity, negative = inhibition, hits mostly inhibitors; 610 compounds, 63% hits; AID 720497, 2013; further: potency means the concentration at half of the fitted maximal effect; nearly all actives have a fitted effect of over 65% in size
TO displacement: qHTS for Inhibitors of WRN Helicase: Thiazole Orange DNA Binding Counterscreen | shares compounds with WRN helicase inh-1 | thiazole orange DNA binding displacement, fluorescence | Potency, µM (top dose mostly 57.1 µM), without a hit: at the top dose activity change, negative = inhibition, most hits filed as inhibitors | 610 compounds, 10% hits | AID 720499, 2013;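 further: drop in dye fluorescence marks compound binding to DNA; potency means the concentration at half of the fitted maximal effect; on the % scale 0 is the no-effect control and ±100 the full control effect; nearly all actives have a fitted effect of over 60% in size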
BLM helicase inh-2: qHTS for Inhibitors of WRN Helicase: BLM Helicase Counterscreen for WRN Inhibitors; shares compounds with WRN helicase inh-1; Recombinant BLM helicase DNA unwinding, red fluorescence; Potency, µM (top dose mostly 57.1 µM), for the others: top-dose activity change, negative = inhibition, most hits filed as inhibitors; 610 compounds, 60% hits; AID 720503, 2013; further: potency means the concentration at half of the fitted maximal effect; nearly all actives have a fitted effect of over 60% in size
ADP-Glo interf: qHTS for Inhibitors of PI5P4K: ADP-Glo counter assay; shares compounds with PI5P4K alpha inh; ADP-Glo detection counter-screen, luciferase luminescence, no enzyme; Potency, µM (series often up to 76.9 µM), without a hit: at the highest dose activity change, negative = inhibition, hits mostly inhibitors; 1,100 tested, under 10 active; AID 743285, 2014
* hit, by the source's call; i = inactive; ? = inconclusive; . = no result shown; [ ] = dose if it differs, or a comment. Unless noted, the call rests on the fitted dose curve; in most records, active means well fitted curve in the direction sought with a large enough effect; inconclusive means small, poorly fitted or top-dose-only effect, or another doubt; inactive means no such curve, though single readings can be large; an effect the other way counts as inactive or inconclusive.

SMILES | BLM helicase inh-1 | PI5P4K alpha inh | APE1 inh | RECQ1 helicase | WRN helicase inh-1 | FEN1 inh-1 | FEN1 inh-2 | WRN helicase inh-2 | TO displacement | BLM helicase inh-2 | others
Cc1cccc(OCC(=O)Nc2ccccc2C(=O)OCc2cc(=O)n3nc(C)sc3n2)c1 | -3% | . | . | . | . | -10% | . | . | . | .
COc1ccccc1Nc1ccc2c(O)cc(S(=O)(=O)O)cc2c1 | . | -102* | . | . | -113% | 22µM* | 67* | 6.1µM* | ? | 5.4µM* | ADP-Glo interf=2%
Nc1ccccc1N=c1ssnc1Cl | -2% | ? | 10% | -15% | -3% | 1% | . | . | . | .
CSc1ccc(/C=N/Nc2cccc(C(=O)O)c2)cc1 | 147% | -99* | 2.2µM* | 32µM* | 11µM* | 22µM* | 43* | 4.8µM* | ? | 3µM*
O=C(O)c1ccc2nc(-c3ccco3)c(-c3ccco3)nc2c1 | -1% | ? | ? | -14% | ? | 35µM* | 15* | 4.3µM* | 3.8µM* | 12µM*
CC(=O)N[C@H]1CSSC[C@@H](C(=O)N2CCC[C@H]2C(=O)N2CCC[C@H]2C(=O)N[C@@H](CCCCN)C(=O)N[C@@H](CC(=O)O)C(N)=O)NC(=O)CNC(=O)[C@H](Cc2c[nH]c3ccccc23)NC(=O)[C@H](CCCNC(=N)N)NC(=O)[C@@H](Cc2ccc(Cl)c(Cl)c2)NC(=O)[C@H](Cc2cnc[nH]2)NC(=O)[C@H](CCC(=O)O)NC1=O | -6% | . | 15% | 17% | . | . | . | . | . | .
O=S(=O)(O)c1ccc(O)c2cc(Nc3ccccc3)ccc12 | . | -105* | . | . | 0.95µM* | 7.9µM* | 8.5* | 0.43µM* | 9.6µM* | 0.061µM*
CCN(CC(=O)Nc1c(F)cccc1F)C(=O)/C=C/c1ccc2ccccc2n1 | . | -100* | 1.7µM* | . | 22µM* | 50µM* | 76* | 19µM* | ? | 3.8µM*
O=C(CSc1ccsc1[N+](=O)[O-])NCc1ccccc1 | -6% | ? | 4% | 13% | 1%[11.6 µM] | -1% | ? | . | . | .
O=[N+]([O-])c1ccc(C=Nc2cccc3ccccc23)s1 | -5% | 6 | ? | i | -4% | ? | 6* | . | . | .
CC(C)(NC(=O)c1ccccc1)c1nc2ccccc2s1 | . | -82* | -13% | . | -5% | -6% | . | . | . | . | ADP-Glo interf=-4%
Cc1ccc(C(=O)N/C(=C/c2ccc(-c3ccc([N+](=O)[O-])cc3)o2)C(=O)NCCCN(C)C)cc1 | . | -8 | . | . | 8%[11.6 µM] | ? | 43* | . | . | .
Oc1ccc(/C=N/Nc2ccnc3cc(Cl)ccc23)c(O)c1 | -24% | -17 | ? | -6% | ? | -23% | . | . | . | .
Cc1[nH]n(-c2ccccc2)c(=O)c1C=Nc1cnc2ccccc2c1 | -6% | -1 | -6% | -16% | -12% | 17% | . | . | . | .
CCCn1c(SCC(=O)N2c3ccccc3Sc3ccccc32)nc2c1c(=O)n(C)c(=O)n2C | 0% | -3 | 0% | 0% | 0% | 9% | . | . | . | . | ADP-Glo interf=-9%
CCOC(=O)C1(CC2CC2)CCN(Cc2cn[nH]c2-c2ccccc2)CC1 | -2% | -1 | 2% | -6% | 0% | 1% | . | . | . | .
O=C(O)c1cccc(N2C(=O)c3cc([N+](=O)[O-])cc4cc([N+](=O)[O-])cc(c34)C2=O)c1 | -13% | -73* | -45% | . | 40µM* | 20µM* | . | 27µM* | -26% | ?
CCOc1ccc(C(=O)CSc2nnc3ccccn23)cc1 | 1% | -12 | -5% | -8% | 9% | 9% | . | . | . | .
O=C(C[n+]1ccccc1Cl)c1ccc(F)cc1 | . | . | . | . | . | -7% | . | . | . | .
COCCCn1c2nc3ccccc3nc2c2c(=O)n(Cc3ccc(Cl)cc3)cnc21 | -4% | 2 | -3% | -3% | 8% | 9% | . | . | . | .
COC(=O)CCCC1=CC2=CC(=O)C(C)(OC(=O)C3CCCC3)C(=O)C2=CO1 (configuration not stated) | -1% | ? | 2% | ? | ? | ? | . | . | . | .
CC(=O)Oc1cc(C(=O)OCC(=O)N2CCc3ccccc3C2)cc(OC(C)=O)c1OC(C)=O | . | -13 | 5.3µM* | . | 18µM* | 25µM* | 24* | 27µM* | -5% | 22µM*
O=C(Nc1sc2c(c1C(=O)O)CCC2)c1ccccc1Cl | 2% | -59* | 12% | . | -20% | -4% | . | . | . | . | ADP-Glo interf=-8%
CCCCN(C)C1=CC2=CC(=C(C#N)C#N)CCC2CC1 (configuration not stated) | 13µM* | -4 | 6% | 14µM* | ? | 22µM* | 76* | . | . | .
O=C(O)c1ccc2c(c1)C(=O)/C(=C\c1ccco1)C2=O | 140% | -61* | 7.9µM* | ? | 25µM* | ? | 27* | ? | 22µM* | -10%
CC(C)c1c(O)nc(SCC(=O)N2CCCCC2)[nH]c1=O | -4% | -4 | 37% | . | 11% | -7% | . | . | . | .
